Where “and” joins values, the source holds several entries; their conditions need not be identical. Equal entries are not always repeated. Records with an inconclusive call do not appear. Calls of active or inactive are those of the source. Unless noted, calls come from the whole dose curve.
Assays:
[1] = Nuclear factor erythroid 2-related factor 2/antioxidant responsive element (Nrf2/ARE) small molecule agonists: luciferase reporter gene qHTS assay in human keratinocytes (AID 1919969); note: nearly all actives have a fitted effect of over 35% in size; note: potency is the fitted concentration of half-maximal effect
[2] = G protein-coupled receptor (GPCR) small molecule agonists, calcium flux assay: HEK293 wild type cell line counter screen (AID 1920065)
Method in brief: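 Readout: fluorescence at 480 nm excitation/540 nm emission, sampled at 1 s intervals for 3 min. Cells had been cultured 18 h, then dye-loaded 1 h at 37 C before compound or ATP addition.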

[3] = p53 small molecule agonists, cell-based qHTS assay with human liver microsomes: qHTS cell viability counter screen (AID 1963579); note: nearly all actives have a fitted effect of over 45% in size; note: potency is the fitted concentration of half-maximal effect
Method in brief: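 Luminescent CellTiter-Glo read-out, 30 min at room temperature, gauged cytotoxicity in p53RE-bla cells exposed 16 h at 37 C to DMSO-dissolved compounds with metabolic activation by human liver microsomes and NADPH, each 0.5 mg/mL final.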

[4] = p53 small molecule agonists, cell-based qHTS assay with rat liver microsomes: qHTS cell viability counter screen (AID 1963580); note: nearly all actives have a fitted effect of over 45% in size
Method in brief: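 Viability is assessed in parallel with the p53 reporter read: HCT-116 p53RE-bla cells receive compounds plus rat microsomes and NADPH (0.5 mg/mL final apiece), incubate 16 h at 37 C, and then CellTiter-Glo luminescence is recorded.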

[5] = p53 small molecule agonists, cell-based qHTS assay: qHTS cell viability counter screen (AID 1963581); note: nearly all actives have a fitted effect of over 45% in size
Method in brief: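 In the same plates used for the p53 bla reporter, HCT-116 cells given compounds for 16 h at 37 C received CellTiter-Glo; luminescence was recorded 30 min later at room temperature.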

[6] = biological target: 5-hydroxytryptamine receptor 2A (Homo sapiens) (UniProt P28223); experiment: 5-hydroxytryptamine receptor 2A (HTR2A) small molecule antagonists, cell-based qHTS assay (AID 1963586); note: nearly all actives have a fitted effect of over 45% in size
Chain of 5-hydroxytryptamine receptor 2A (Homo sapiens) (P28223 whole entry, looked up): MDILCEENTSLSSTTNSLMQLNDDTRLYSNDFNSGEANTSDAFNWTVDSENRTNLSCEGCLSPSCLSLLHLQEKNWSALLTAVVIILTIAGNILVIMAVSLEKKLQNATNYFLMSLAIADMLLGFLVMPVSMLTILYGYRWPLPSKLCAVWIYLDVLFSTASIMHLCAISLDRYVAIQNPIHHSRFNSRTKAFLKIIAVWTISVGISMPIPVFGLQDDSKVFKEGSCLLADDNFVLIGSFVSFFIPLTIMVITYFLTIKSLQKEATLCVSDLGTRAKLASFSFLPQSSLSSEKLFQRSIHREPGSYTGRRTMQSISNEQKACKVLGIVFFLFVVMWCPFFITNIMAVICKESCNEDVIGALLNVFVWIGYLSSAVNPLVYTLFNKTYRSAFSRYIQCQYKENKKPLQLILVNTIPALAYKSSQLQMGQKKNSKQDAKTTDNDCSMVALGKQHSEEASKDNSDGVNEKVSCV
Method in brief: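 Antagonist-mode intracellular calcium assay: DOI (4 nM) added after 5 min compound pre-incubation at room temperature to dye-loaded HTR2A-CHO cells. Fluorescence followed for 3 min, sampled every second.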

[7] = biological target: Muscarinic acetylcholine receptor M1 (Homo sapiens) (UniProt P11229); experiment: Cholinergic receptor muscarinic 1 (CHRM1) small molecule antagonists, cell-based qHTS assay (AID 1963588); note: nearly all actives have a fitted effect of over 40% in size
Chain of Muscarinic acetylcholine receptor M1 (Homo sapiens) (P11229 whole entry, looked up): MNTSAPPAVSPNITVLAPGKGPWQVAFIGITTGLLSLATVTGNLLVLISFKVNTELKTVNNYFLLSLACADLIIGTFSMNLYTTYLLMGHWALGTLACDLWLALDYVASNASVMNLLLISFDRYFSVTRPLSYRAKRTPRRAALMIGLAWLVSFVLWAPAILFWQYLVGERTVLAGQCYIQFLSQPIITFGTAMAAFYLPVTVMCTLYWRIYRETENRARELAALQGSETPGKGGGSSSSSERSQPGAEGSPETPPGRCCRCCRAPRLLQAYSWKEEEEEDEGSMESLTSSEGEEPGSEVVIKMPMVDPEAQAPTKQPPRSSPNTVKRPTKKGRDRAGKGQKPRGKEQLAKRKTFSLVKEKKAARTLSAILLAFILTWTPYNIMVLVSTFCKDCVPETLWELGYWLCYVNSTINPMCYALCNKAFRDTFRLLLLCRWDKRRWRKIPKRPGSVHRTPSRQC
Method in brief: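 CHRM1-CHO calcium-flux assay, antagonist mode. Cells were seeded 18 h, dye-loaded 1 h at 37 C and given compound for 5 min at RT, then acetylcholine was added at 50nM. FDSS fluorescence was read 3 min; 15 concentrations, three runs.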

[8] = biological target: Muscarinic acetylcholine receptor M1 (Homo sapiens) (UniProt P11229); experiment: Cholinergic receptor muscarinic 1 (CHRM1) small molecule agonists, cell-based qHTS assay (AID 1963589); note: nearly all actives have a fitted effect of over 35% in size
Method in brief: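 Each compound was tested at 15 concentrations across three independent runs on dye-loaded CHO cells stably expressing human CHRM1, reading intracellular calcium fluorescence kinetically at 1 sec intervals.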

[9] = biological target: Beta-2 adrenergic receptor (Homo sapiens) (UniProt P07550); experiment: Adrenergic beta2 receptor (ADRB2) small molecule antagonists, cell-based qHTS assay (AID 1963592); note: series mostly up to about 92 µM; nearly all actives have a fitted effect of over 50% in size
Chain of Beta-2 adrenergic receptor (Homo sapiens) (P07550 whole entry, looked up): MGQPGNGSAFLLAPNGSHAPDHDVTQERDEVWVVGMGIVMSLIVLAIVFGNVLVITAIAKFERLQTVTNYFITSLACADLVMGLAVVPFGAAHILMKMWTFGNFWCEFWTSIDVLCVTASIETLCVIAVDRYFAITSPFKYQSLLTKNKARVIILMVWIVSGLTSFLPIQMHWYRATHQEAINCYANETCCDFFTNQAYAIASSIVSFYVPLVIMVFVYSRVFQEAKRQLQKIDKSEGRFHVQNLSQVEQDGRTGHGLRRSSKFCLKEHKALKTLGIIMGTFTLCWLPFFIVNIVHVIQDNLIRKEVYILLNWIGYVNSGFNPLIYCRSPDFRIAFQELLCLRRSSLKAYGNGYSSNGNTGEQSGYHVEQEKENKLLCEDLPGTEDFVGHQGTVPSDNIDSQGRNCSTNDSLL
Method in brief: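 Cells (CHO, stable ADRB2 overexpression) incubated 18-20hr at 37C; compounds added from DMSO; agonist mix (1nM isoproterenol, 100uM IBMX, 25uM Ro-20-1724) added; 0.5hr RT; d2-cAMP and anti-cAMP-cryptate added; 1hr RT; 665/615 nm read.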

[10] = biological target: D(2) dopamine receptor (Homo sapiens) (UniProt P14416); experiment: Dopamine D2 receptor (DRD2) small molecule agonists, cell-based qHTS assay (AID 1963594); note: nearly all actives have a fitted effect of over 35% in size
Chain of D(2) dopamine receptor (Homo sapiens) (P14416 whole entry, looked up): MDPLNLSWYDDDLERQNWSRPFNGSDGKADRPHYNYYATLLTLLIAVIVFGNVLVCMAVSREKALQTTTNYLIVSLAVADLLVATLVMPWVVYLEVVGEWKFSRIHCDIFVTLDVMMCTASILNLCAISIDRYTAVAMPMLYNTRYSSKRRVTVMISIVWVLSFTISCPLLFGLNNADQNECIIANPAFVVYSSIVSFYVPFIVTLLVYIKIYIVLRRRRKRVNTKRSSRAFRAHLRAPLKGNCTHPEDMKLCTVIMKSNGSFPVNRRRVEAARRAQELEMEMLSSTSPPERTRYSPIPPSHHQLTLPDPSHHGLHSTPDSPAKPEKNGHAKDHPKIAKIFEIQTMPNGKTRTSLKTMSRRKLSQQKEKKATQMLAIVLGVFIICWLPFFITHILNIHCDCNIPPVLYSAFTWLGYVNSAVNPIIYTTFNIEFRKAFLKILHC
Method in brief: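 HEK293 cells stably expressing human DRD2, pre-treated with PDE inhibitor Ro20-1724 (0.1 mM final) and compound 10 min at room temperature, then stimulated with NKH477 (200nM […]) for 30 min. cAMP read by HTRF (665/620 nm).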

[11] = biological target: D(2) dopamine receptor (Homo sapiens) (UniProt P14416); experiment: Dopamine D2 receptor (DRD2) small molecule antagonists, cell-based qHTS assay (AID 1963595; active = well fitted inhibition curve with a large enough effect in the signal ratio in the repeat runs, with a control signal flat; the % refers to the signal ratio)
Method in brief: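 DRD2-HEK293; 0.1 mM Ro20-1724; cpd 10 min RT; NKH477 200 nM + quinpirole 12 nM, 30 min RT; HTRF cAMP (cAMP-d2/anti-cAMP cryptate), 665/620 nm ratio after 1 h.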

[12] = biological target: Gonadotropin-releasing hormone receptor (Homo sapiens) (UniProt P30968); experiment: Human gonadotropin-releasing hormone receptor (GnRHR) small molecule agonists, calcium flux assay in GnRHR-HEK293 cells (AID 1920063); note: nearly all actives have a fitted effect of over 35% in size
Chain of Gonadotropin-releasing hormone receptor (Homo sapiens) (P30968 whole entry, looked up): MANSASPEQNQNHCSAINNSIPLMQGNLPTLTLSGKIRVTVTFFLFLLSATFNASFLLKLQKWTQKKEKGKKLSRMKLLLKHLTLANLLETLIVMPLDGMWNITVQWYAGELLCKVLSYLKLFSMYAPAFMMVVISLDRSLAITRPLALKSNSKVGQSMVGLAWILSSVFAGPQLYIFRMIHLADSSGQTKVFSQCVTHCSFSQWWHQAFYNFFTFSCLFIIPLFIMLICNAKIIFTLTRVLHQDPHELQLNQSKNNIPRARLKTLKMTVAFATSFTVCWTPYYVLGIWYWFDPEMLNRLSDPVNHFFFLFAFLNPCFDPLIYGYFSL
Method in brief: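 Fluorescence kinetics (480 nm excitation, 540 nm emission; 3 min, 1 s steps) report calcium mobilisation in human GnRHR-HEK293 cells in agonist mode. Dye incubation: 1 h, 37 C.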

[13] = biological target: KiSS-1 receptor (Homo sapiens) (UniProt Q969F8); experiment: Human kisspeptin (KISS1R) small molecule agonists, calcium flux assay in KISS1R-HEK293 cells (AID 1920064; active = well fitted activation curve with a large enough effect in the repeat runs)
Chain of KiSS-1 receptor (Homo sapiens) (Q969F8 whole entry, looked up): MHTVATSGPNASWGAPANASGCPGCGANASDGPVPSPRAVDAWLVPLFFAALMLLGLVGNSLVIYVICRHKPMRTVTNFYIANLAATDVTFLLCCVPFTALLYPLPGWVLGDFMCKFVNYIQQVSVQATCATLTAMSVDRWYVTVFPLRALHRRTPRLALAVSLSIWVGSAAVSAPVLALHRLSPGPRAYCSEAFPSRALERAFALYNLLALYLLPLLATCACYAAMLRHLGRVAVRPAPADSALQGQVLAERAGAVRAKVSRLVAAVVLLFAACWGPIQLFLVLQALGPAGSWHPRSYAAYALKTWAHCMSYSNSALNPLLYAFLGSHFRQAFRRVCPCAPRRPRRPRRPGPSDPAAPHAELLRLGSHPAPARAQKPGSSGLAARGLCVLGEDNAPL
Method in brief: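 Measures KISS1R agonism through calcium-sensitive dye fluorescence in stably transfected HEK293 cells, read for 3 min after pin-tool compound delivery; 15-point titrations in triplicate.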

[14] = p53 small molecule agonists, cell-based qHTS assay with human liver microsomes (AID 1963577);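 note: p53 response element beta-lactamase reporter cells with liver microsomes plus NADPH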
Method in brief: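 p53RE-bla cells; 5 h settle, 37 C/5% CO2; cpd + HLM 0.5 mg/mL + NADPH 0.5 mg/mL (final); 16 h 37 C; LiveBLAzer 2 h RT dark; fluorescence readout.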

[15] = p53 small molecule agonists, cell-based qHTS assay with rat liver microsomes (AID 1963578)
Method in brief: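 Rat liver microsome activation: microsomes 0.5 mg/mL, NADPH 0.5 mg/mL final; p53RE-bla cells, 16 h 37 C; LiveBLAzer readout, 2 h RT dark.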

[16] = p53 small molecule agonists, cell-based qHTS assay (AID 1963582; active = well fitted activation curve with a large enough effect in the signal ratio in the repeat runs, not every such curve was filed as active; the % refers to the signal ratio)
Method in brief: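 Compounds are pin-transferred in DMSO onto p53RE-bla cells and incubated 16 h at 37 C. The B/G FRET beta-lactamase substrate is then applied for 2 h at RT and fluorescence recorded.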

[17] = biological target: 5-hydroxytryptamine receptor 2A (Homo sapiens) (UniProt P28223); experiment: 5-hydroxytryptamine receptor 2A (HTR2A) small molecule agonists, cell-based qHTS assay (AID 1963587); note: nearly all actives have a fitted effect of over 30% in size
Method in brief: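 CHO cells stably expressing human HTR2A, plated 18 h, loaded with calcium dye 1 h at 37 C. Agonist mode: compounds added and intracellular calcium fluorescence recorded kinetically for 2 min at 1 sec intervals.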

[18] = cAMP Responsive Elements (CRE) small molecule antagonists, cell-based qHTS assay (AID 1963591; active = well fitted inhibition curve with a large enough effect in the signal ratio in the repeat runs, not every such curve was filed as active; the % refers to the signal ratio)
Method in brief: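 Inhibition of NKH477-driven (0.25 uM final) CRE-beta-lactamase signal in HEK293T cells, 3 h compound exposure at 37 °C, detected by FRET substrate fluorescence.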

[19] = cAMP Responsive Elements (CRE) small molecule agonists, cell-based qHTS assay (AID 1963590)
Method in brief: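 Cell line: CRE-bla HEK 293T; medium DMEM/10% dialyzed FBS/0.1 mM NEAA/1 mM pyruvate/25 mM HEPES; 3 h compound exposure; beta-lactamase FRET readout after 2 h substrate loading at RT.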

[20] = biological target: Beta-2 adrenergic receptor (Homo sapiens) (UniProt P07550); experiment: Adrenergic beta2 receptor (ADRB2) small molecule agonists, cell-based qHTS assay (AID 1963593);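 note: CHO cells stably overexpressing human ADRB2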
Method in brief: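 CHO cells stably over-expressing ADRB2 were plated overnight at 37C, then dosed with compounds plus a stimulation mix containing 100uM IBMX and 25uM Ro-20-1724 for 0.5hr at room temperature. cAMP was measured by HTRF competition, 1hr.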
% is set by controls: 0 for no effect and ±100 for the full control effect.

c1cc(N(CC2CO2)CC2CO2)ccc1OCC1CO1 (stereo not given)
active: Potency [1] 27.3 µM and 24.3 µM
inactive: Potency [2] | Potency [3] | Potency [4] | Potency [5] | Potency [6] | Potency [7] | Potency [8] | Potency [9] | Potency [10] | Potency [11]

O=C(NCc1ncc(C(F)(F)F)cc1Cl)c1c(Cl)cccc1Cl
inactive: Potency [12] | Potency [13] | Potency [2] | Potency [14] | Potency [15] | Potency [3] | Potency [4] | Potency [5] | Potency [16] | Potency [6] | Potency [17] | Potency [7] | Potency [8] | Potency [18] | Potency [9] | Potency [11]

Cc1cc2nc3ccc(=[N+](C)C)cc-3sc2cc1N
inactive: Potency [13] | Potency [2] | Potency [6] | Potency [17] | Potency [7] | Potency [8] | Potency [19] | Potency [18]
active: Potency [1] 2.37 µM | Potency [3] 11.2 µM

C=Cc1ccncc1
inactive: Potency [12] | Potency [13] | Potency [2] | Potency [14] | Potency [15] | Potency [3] | Potency [4] | Potency [5] | Potency [16] | Potency [6] | Potency [17] | Potency [7] | Potency [8] | Potency [19] | Potency [18] | Potency [9] | Potency [20] | Potency [10] | Potency [11]

NS(=O)(=O)c1cc2c(cc1Cl)NC(CSCc1ccccc1)=NS2(=O)=O
inactive: Potency [1] | Potency [13] | Potency [15] | Potency [3] | Potency [4] | Potency [5] | Potency [16] | Potency [17] | Potency [7] | Potency [8] | Potency [19] | Potency [18] | Potency [9] | Potency [10] | Potency [11]

O=C(O)c1ccccc1Nc1cc(Cl)ccc1C(=O)O
inactive: activity change [12] -1.18% [at 11.8 µM, stronger effect = higher value] | activation [13] 0.0094% [at 15.8 µM] | activation [2] -0.251% [at 11.8 µM] | activation [14] -15.2% [at 13.5 µM] | activation [15] -10.2% [at 13.6 µM] | activity change, negative = cytotoxicity [3] -16.4% [at 13.5 µM] | activity change, negative = cytotoxicity [4] -20.9% [at 13.5 µM] | activity change, negative = cytotoxicity [5] -5.7% [at 13.5 µM] | activation [16] 1.24% [at 13.5 µM] | activity, negative = inhibition [6] 13.3% [at 12.7 µM] | activation [17] -3.1% [at 15.9 µM] | activity, negative = inhibition [7] 22.2% [at 12.6 µM] | activation [8] 0.0185% [at 15.8 µM] | activation [19] -0.0043% [at 19 µM] | activity change, negative = inhibition [9] 5.54% [at 19 µM] | activation [20] -0.399% [at 19 µM] | activity change, negative = inhibition [11] -1.66% [at 18.9 µM]

C[C@]12CC[C@@H]3c4ccc(O)cc4CC[C@H]3[C@@H]1CC[C@@H]2OC(=O)CCC1CCCC1
inactive: Potency [1] | Potency [13] | Potency [2] | Potency [15] | Potency [3] | Potency [4] | Potency [5] | Potency [6] | Potency [17] | Potency [7] | Potency [8] | Potency [19] | Potency [18] | Potency [9] | Potency [20] | Potency [10] | Potency [11]

— PubChem BioAssay (Tox21)
